# Source: the OligoGym collection
# Assays:
# Assay in all cases: pooled miR-30 sensor sort-seq; sequence = guide strand
# Settings in all cases: shRNA
# FOXN4 = molecular target: FOXN4
# FNTB = molecular target: FNTB
# FOXK1 = molecular target: FOXK1
# FPGS = molecular target: FPGS
# FTL = molecular target: FTL
# FZR1 = molecular target: FZR1
# GALE = molecular target: GALE
# GH2 = molecular target: GH2
# GLA = molecular target: GLA
# GIP = molecular target: GIP
# GJB7 = molecular target: GJB7
# GKN1 = molecular target: GKN1
# GKN2 = molecular target: GKN2
# GPIHBP1 = molecular target: GPIHBP1
# GPR172A = molecular target: GPR172A
# GPR137 = molecular target: GPR137
# GPR176 = molecular target: GPR176
# GPR173 = molecular target: GPR173
# Also: reference of the scale not given here.
sequence,measurement,setting,value
TCAGCTTGTCCAACTCCTCAGG,sensor-assay potency score (higher = more potent),FOXN4,-0.891
TCCTCCTTCAAATCGCATCTGC,sensor-assay potency score (higher = more potent),FNTB,-0.214
TACTGAAGAAGCTTCTCTCTGT,sensor-assay potency score (higher = more potent),FNTB,0.515
TTGCTGCAAACTCTGCTGCCAG,sensor-assay potency score (higher = more potent),FOXK1,-1.02
ATCTGTAGCCACTATCTGGGGG,sensor-assay potency score (higher = more potent),FNTB,-0.8
TCAGTGTTCATGTCGGTGCTGA,sensor-assay potency score (higher = more potent),FOXN4,-0.14
TACTTTTGCCTGTTCTATGGAC,sensor-assay potency score (higher = more potent),FNTB,-0.547
TACAAGGTGGTTGAACTTGTAA,sensor-assay potency score (higher = more potent),FNTB,-0.905
TTGGTGAAGAGCTCAGGACTGA,sensor-assay potency score (higher = more potent),FPGS,-0.348
TAGAAAGTATGTAGTGGCCTGG,sensor-assay potency score (higher = more potent),FNTB,-0.497
TTCTTTGTGATAGAGCGACGTG,sensor-assay potency score (higher = more potent),FOXK1,-0.986
TTTCAGATAATGGAAGTGCTTC,sensor-assay potency score (higher = more potent),FNTB,-0.367
ATGTTGATGAAGTCTACAGGAG,sensor-assay potency score (higher = more potent),FOXN4,-1.25
TCATGCAACATGGCTCCGCTGC,sensor-assay potency score (higher = more potent),FNTB,-1.29
ATTCCTGACATTATGGATGAGG,sensor-assay potency score (higher = more potent),FOXN4,-0.583
TTTGATAAAGTAACGGTTCAAA,sensor-assay potency score (higher = more potent),FOXK1,-0.935
TCCTCCATCTTGTCGATGCGGG,sensor-assay potency score (higher = more potent),FOXN4,-1.47
TTCAGAGACAGGTTGTGCCGCA,sensor-assay potency score (higher = more potent),FOXN4,0.475
TGAGTTTCGAATAATTCCTGAC,sensor-assay potency score (higher = more potent),FOXN4,-0.212
TTCTGTAGAAAGTATGTAGTGG,sensor-assay potency score (higher = more potent),FNTB,0.598
TTGAGATGAATGCACAGCCACG,sensor-assay potency score (higher = more potent),FOXN4,-1.27
TTAAGCTCCTCAAAACCTGGGA,sensor-assay potency score (higher = more potent),FNTB,-0.317
TTTGACTCATCCTTGGGGCTGT,sensor-assay potency score (higher = more potent),FOXK1,0.206
TTTGGGAATACCGGTACTCTGG,sensor-assay potency score (higher = more potent),FOXK1,-1.08
TGAAGCTGTAGATCTCGCTCAC,sensor-assay potency score (higher = more potent),FOXN4,0.304
TCATCTAGCAGTTCCAAGCTGT,sensor-assay potency score (higher = more potent),FNTB,0.0729
TTTGCCTGTTCTATGGACGTGA,sensor-assay potency score (higher = more potent),FNTB,0.213
TAGATCTCGCTCACAGGCAGGC,sensor-assay potency score (higher = more potent),FOXN4,-0.142
TTGCCGGCTAAACTGTTCGTGG,sensor-assay potency score (higher = more potent),FOXK1,-1.1
TATAAACCTTGTCTGACTGGGG,sensor-assay potency score (higher = more potent),FNTB,0.554
TGATAGAGCGACGTGAACTGGA,sensor-assay potency score (higher = more potent),FOXK1,0.268
TCGCGGTCGAAATAGAAGCCCA,sensor-assay potency score (higher = more potent),FTL,-1.25
TTTGTCGAACGGGTTTTGCTAA,sensor-assay potency score (higher = more potent),FZR1,-0.856
AATAGCGCAGCAGCACTGCGTT,sensor-assay potency score (higher = more potent),GALE,-1.17
TGAAATAGCGCAGCAGCACTGC,sensor-assay potency score (higher = more potent),GALE,-0.836
TTAAACTCCTGATAGGTGTCAT,sensor-assay potency score (higher = more potent),GH2,-0.0284
TCAAACTTGCTGTAGGACTGAT,sensor-assay potency score (higher = more potent),GH2,0.205
AACATCAACAATTCTCTCCTGG,sensor-assay potency score (higher = more potent),GLA,0.959
TCACCTTAGCATGAGATCCAAC,sensor-assay potency score (higher = more potent),GIP,-1.2
TCTTGAATCAGCAAGTCCCGCA,sensor-assay potency score (higher = more potent),GIP,-0.377
TTGTTGGTGAATCTTGTCCATG,sensor-assay potency score (higher = more potent),GIP,-1.48
TATTCTAAAACAACTAATGTTA,sensor-assay potency score (higher = more potent),GJB7,-0.542
TTGTTGTCATCATTGACGTTGA,sensor-assay potency score (higher = more potent),GKN1,-0.288
TGGTCGTGTAGCACGTTCCTGA,sensor-assay potency score (higher = more potent),GKN1,-0.625
TATTTTTGGAGACAGCACTTAA,sensor-assay potency score (higher = more potent),GJB7,-0.911
TTTATCATAGCTACAGCCCAGG,sensor-assay potency score (higher = more potent),GLA,-0.597
ATTGTTGACACTCACTGACTGC,sensor-assay potency score (higher = more potent),GKN1,-0.392
ATACTCTTTATACTTTTCCAGG,sensor-assay potency score (higher = more potent),GLA,-1.52
TTGTGTGTCACAGAGTAGCTTT,sensor-assay potency score (higher = more potent),GJB7,-0.222
TAGTACACATTTTACTATCTGT,sensor-assay potency score (higher = more potent),GJB7,-0.554
TTAATTTGACTTTTGAGTGTAA,sensor-assay potency score (higher = more potent),GKN2,0.33
TTTGTGCACAATGCATGTCTTC,sensor-assay potency score (higher = more potent),GKN1,-0.893
TTATGTGACTTCTTAACCTTGA,sensor-assay potency score (higher = more potent),GLA,0.747
TTTATTTCCAACATCTGCATAA,sensor-assay potency score (higher = more potent),GLA,-0.987
TTATAGTCAAAAATTGTGGTAG,sensor-assay potency score (higher = more potent),GKN2,0.587
TAGAGTTTCTTTCTGTGCCTTT,sensor-assay potency score (higher = more potent),GJB7,0.0219
TATACTAGTAAATTATAGGCGA,sensor-assay potency score (higher = more potent),GJB7,-0.424
TGATATTATAGTTAGCTAGGGC,sensor-assay potency score (higher = more potent),GKN1,-0.211
TACAGTATAGTACATAGTGAAT,sensor-assay potency score (higher = more potent),GJB7,-1.64
TGATGTTGTGTTTCCAGTCATT,sensor-assay potency score (higher = more potent),GIP,-1.13
TATTTTCTGACTGAATCTCAAA,sensor-assay potency score (higher = more potent),GKN2,-1.16
TTCAACACAATACACAAGCATG,sensor-assay potency score (higher = more potent),GJB7,-0.84
TGACTTTTGAGTGTAAACCAAG,sensor-assay potency score (higher = more potent),GKN2,-1.39
TTTGTCTGATCCAGCAAGCAGG,sensor-assay potency score (higher = more potent),GIP,-1.07
TTGTGAACTTCATCTTGTCTTC,sensor-assay potency score (higher = more potent),GKN1,-0.21
TTACAGTATAGTACATAGTGAA,sensor-assay potency score (higher = more potent),GJB7,-0.477
TGGTAGAAGAGCATGATCCTGC,sensor-assay potency score (higher = more potent),GKN2,-0.134
TTCATTGTTGACACTCACTGAC,sensor-assay potency score (higher = more potent),GKN1,0.268
TTTTCTGCACAGCATATTCAGA,sensor-assay potency score (higher = more potent),GKN1,-0.973
TTTAGCAGATCTACTCCCCAGT,sensor-assay potency score (higher = more potent),GLA,-0.498
TTCTTTTGAAAGAGTCTGGTTG,sensor-assay potency score (higher = more potent),GKN1,0.101
ATCCATAGTACACTGGTCGTGT,sensor-assay potency score (higher = more potent),GKN1,0.399
TTTATAGTCAAAAATTGTGGTA,sensor-assay potency score (higher = more potent),GKN2,-0.623
TAGAAGAGCATGATCCTGCATG,sensor-assay potency score (higher = more potent),GKN2,-0.328
TCTGACTCTAGAGTGACCCTTT,sensor-assay potency score (higher = more potent),GJB7,0.802
TACACTGGTCGTGTAGCACGTT,sensor-assay potency score (higher = more potent),GKN1,-0.157
TTTGTCTTCCAACTCAGCTTAG,sensor-assay potency score (higher = more potent),GJB7,-1.04
TCGTCGTAGTCATCTGGCCCGT,sensor-assay potency score (higher = more potent),GPIHBP1,-1.29
TTGGTCAGCGCGTTGGTGGCGG,sensor-assay potency score (higher = more potent),GPR172A,-0.894
TCACTATGACAGGAGCAGCAAG,sensor-assay potency score (higher = more potent),GPR137,-1.58
TAGCTGAGACGCTTGTGCCCAT,sensor-assay potency score (higher = more potent),GPR137,-0.72
ATAGATGTCAGCCACATTGGTT,sensor-assay potency score (higher = more potent),GPR176,-1.26
AAGGCCACAATCTTGCAGCTGA,sensor-assay potency score (higher = more potent),GPR173,0.463
TGGAACACGTGATAGATGCTGG,sensor-assay potency score (higher = more potent),GPR172A,-0.57
